Test results: PubChem BioAssay AID1438 (Sanford-Burnham Center for Chemical Genomics, 2008)
The whole screen tested about 2,200 compounds, of which about 45 (2%) were called active. No rule for the calls is given here. Only a sample is shown. Entries with a potency or affinity are not part of this list.

biological target: Runt-related transcription factor 1 (Homo sapiens) + Core-binding factor subunit beta (Homo sapiens) (UniProt Q01196+Q13951); assay: inhibitors of RUNX1 Runt–CBFb-SMMHC binding, biochemical, TR-FRET (AID 1438); conditions: TR-FRET Runt domain–CBFb-SMMHC binding, at 20 µM, stronger effect = higher value
Sequence (Q01196 whole entry, looked up, the tested form may be a part): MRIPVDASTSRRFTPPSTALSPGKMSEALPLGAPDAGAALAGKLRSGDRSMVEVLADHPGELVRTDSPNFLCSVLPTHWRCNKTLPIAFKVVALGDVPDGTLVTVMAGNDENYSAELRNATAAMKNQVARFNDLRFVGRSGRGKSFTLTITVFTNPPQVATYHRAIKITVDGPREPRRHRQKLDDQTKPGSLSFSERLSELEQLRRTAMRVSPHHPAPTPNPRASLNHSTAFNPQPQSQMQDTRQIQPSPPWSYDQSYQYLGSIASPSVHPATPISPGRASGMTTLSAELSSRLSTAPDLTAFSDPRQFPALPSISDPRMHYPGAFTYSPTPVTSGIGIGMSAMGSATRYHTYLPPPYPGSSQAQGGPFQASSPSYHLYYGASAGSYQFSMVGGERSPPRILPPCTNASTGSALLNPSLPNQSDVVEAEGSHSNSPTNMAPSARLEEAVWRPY
Sequence (Q13951 whole entry, looked up, the tested form may be a part): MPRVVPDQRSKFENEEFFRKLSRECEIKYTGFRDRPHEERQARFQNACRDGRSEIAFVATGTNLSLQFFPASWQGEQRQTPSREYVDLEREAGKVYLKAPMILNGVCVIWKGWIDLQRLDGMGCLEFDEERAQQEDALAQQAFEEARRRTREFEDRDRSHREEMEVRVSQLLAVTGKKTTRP

inhibition, inactive:
N#Cc1c(N)[nH]c(=S)c(C#N)c1-c1ccccc1 -64.2%
Nc1c(C(=O)NCc2ccco2)c2nc3ccccc3nc2n1CCc1ccccc1 42.7%
CCOC(=O)c1cc(C(=O)OCC)c2ccccn2c1=O 25.7%
CCOC(=O)c1cc2c(=O)n3cccc(C)c3nc2n(CC(C)C)c1=NC(=O)c1ccco1 -5.3%
CN1CCc2cc3c(c4c2[C@H]1[C@H](O)c1ccccc1-4)OCO3 18.4%
COC(=O)C1=CN(CC2CCCO2)C=C(C(=O)OC)C1c1ccccc1C(F)(F)F (stereo not given) 45.6%
CC1=CC(c2ccc(Cl)cc2)n2nc(NC(=O)CCC(=O)O)nc2N1 (stereo not given) -7.4%
Cc1ccc2nc3c(cc(S(=O)(=O)c4ccccc4)c(=N)n3Cc3ccco3)c(=O)n2c1 -7.9%
CCCS(=O)(=O)c1c(S(=O)(=O)CCC)c2c(C)cccn2c1C(=O)N/N=C/c1cc(O)cc(O)c1 1.8%
COc1ccc(CNC(=O)c2cc3c(=O)n4ccccc4nc3n(Cc3cccnc3)c2=N)cc1 29.1%
CCOC(=O)C1=C(CSc2nc3c(cc2C#N)CN(C)CC3)OC(N)=C(C#N)C1c1ccncc1 (stereo not given) 35.4%
Cc1nc2[nH]c(=O)c3c(n2n1)NC1=C(C(=O)CC(C)(C)C1)C3c1ccc(F)cc1 (stereo not given) 46.7%
COCCn1c(=N)c(C(=O)NCCc2ccc(OC)cc2)cc2c(=O)n3cccc(C)c3nc21 23.3%
Cn1c(C(=O)NCc2ccccn2)cc2c(=O)n3ccccc3nc21 11.6%
Nc1ccc2c(C(F)(F)F)cc(=O)oc2c1 18.1%
Cc1ccccc1C(=O)N=c1c(C#N)cc2c(=O)n3cccc(C)c3nc2n1Cc1ccco1 47%
Cn1c(=N)c(S(=O)(=O)c2ccc(F)cc2)cc2c(=O)n3ccccc3nc21 47.6%
Cc1ccc(S(=O)(=O)c2cc3c(=O)n4cccc(C)c4nc3n(Cc3ccco3)c2=N)cc1C 47.5%
COc1ccc(/C=C2\CCc3c2nc2ccccc2c3C(=O)O)cc1OC -11.1%
COCCOC(=O)C1=C(C)NC2=C(C(=O)CC(C)(C)C2)C1c1cccnc1 (stereo not given) 35.5%
CCCNC(=O)Cn1sc2nc(C)cc(C)c2c1=O -3.9%
Cc1ccccc1-n1c(=O)c(C#N)cc2c(=O)n3ccccc3nc21 23.6%
CN1CCN(Cc2c(O)ccc3cc(-c4ccccn4)c(=O)oc23)CC1 -17.3%
COCCN(C(=O)CN1CCc2ccccc2C1)c1c(N)n(Cc2ccccc2)c(=O)[nH]c1=O 23.7%
Cc1ccc2[nH]cc(C(=O)CN3CCC4(CC3)OCCO4)c2c1 2.6%
